Measured values from PubChem BioAssay (NCATS).
A number with no mark means an inactive call. No rule for the calls is given here.

test system: HIV-1 nucleocapsid protein NCp7 (binding to TG oligonucleotide); test: HIV Nucleocapsid (AID 346); settings: HIV-1 NC / fluorescein-TGTGTGTG probe, fluorescence polarization;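 also: potency is for inhibitors that block NC binding and lower polarization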
Summary of the method: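 Inhibition of nucleocapsid binding to single-stranded 5'-TGTGTGTG probe (10 nM) was measured by fluorescence polarization after 1 hr at room temperature with 100 nM protein under high-salt, zinc-containing, reducing conditions.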
Potency is read from the fitted curve at half-maximal effect.

Structure (SMILES) | Potency [µM]
O=C(c1cnccn1)N1CCC2(CC1)CN(c1ccncc1)C2 | > 20
O=C(Oc1ccccc1)N1CCC2(CC1)CN(c1ccncc1)C2 | > 20
COc1cccc(-c2nccc(NCc3cnc(C)cn3)n2)c1 | > 20
COc1ccccc1-c1ccc2ncnc(NCc3cnc(C)cn3)c2c1 | > 20
COc1ccccc1-c1cncnc1NCCc1cnc[nH]1 | > 20
CC(=O)N1CCC2(CC1)CN(c1ccccc1)C2 | > 20
COc1ccccc1CNc1nc(-c2ccc3c(c2)OCO3)nc2ccccc12 | > 20
CC(=O)NCCNc1nc(-c2ccccc2CN(C)C)nc2ccccc12 | > 20
Cc1cccc(CNc2ccnc(-c3ccc(N(C)C)cc3)n2)c1 | > 20
COc1ccc(NC(=O)N2CCC3(CC2)CCN(C(=O)c2csnn2)CC3)cc1 | > 20
Cc1ccccc1-c1nccc(NCc2cccnc2)n1 | > 20
O=C(c1ccncc1)N1CCC2(CC1)CN(C(c1ccccc1)c1ccccc1)C2 | > 20
COc1ccccc1CNc1ncnc2ccc(-c3c(C)noc3C)cc12 | > 20
c1ccc(CNc2ccnc(-c3ccoc3)n2)cc1 | > 20
CC(C)NC(=O)N1CC[C@@]2(CCCN(C(=O)c3cccn3C)C2)C1 | > 20
Cc1nc2cncnc2n(Cc2ccccc2)c1=O | > 20
CS(=O)(=O)Nc1cccc(-c2nccc(NCc3ccccc3)n2)c1 | > 20
CCNc1ncc2nc(-c3cn(C)c4ccccc34)c(=O)n(Cc3cccc(OC)c3)c2n1 | > 20
O=c1cnc2cncnc2n1Cc1ccccc1Cl | > 20
Cn1cccc1C(=O)N1CCC2(CC1)CCN(c1ccncc1)CC2 | > 20

Structure (SMILES) | Potency [µM]
COC(=O)N1CCC2(CC1)CN(C(=O)Nc1ccc(OC)cc1)C2 | > 20
Cn1cccc1C(=O)N1CCC2(CC1)CN(C(=O)Nc1cccc(F)c1)C2 | > 20
COc1cccc(-c2cc(N(C)Cc3ccco3)ncn2)c1 | > 20
COc1ccccc1-c1ccc2ncnc(NCc3cccnc3)c2c1 | > 20
Cc1nc2cnc(Oc3cccc(Cl)c3)nc2n(CCc2ccccc2)c1=O | > 20
Cc1cnc(CNc2ncnc3ccc(-c4ccccc4C(F)(F)F)cc23)cn1 | > 20
COc1ccc(NC(=O)N2CCC3(CC2)CCN(C(=O)c2cccc(F)c2)CC3)cc1 | > 20
O=C(c1csnn1)N1CCC[C@@]2(CCN(Cc3ccccc3)C2)C1 | > 20
Cc1cccc(CNc2nc(-c3cccc(NS(C)(=O)=O)c3)nc3ccccc23)c1 | > 20
Cc1noc(C)c1C(=O)N1CCC2(CCCN(C(=O)Nc3cccc(C#N)c3)C2)CC1 | > 20
O=C(Nc1ccccc1)N1CC[C@@]2(CCCN(C(=O)c3cccc(F)c3)C2)C1 | > 20
O=c1c(-c2ccccc2)nc2cncnc2n1-c1ccccc1 | > 20
c1cncc(-c2nc(N3CCNCC3)c3ccccc3n2)c1 | > 20
COCC(=O)N1CCC2(CC1)CN(C(=O)Nc1ccc(OC)cc1)C2 | > 20
CCNc1ncc2nc(-c3cc(F)cc(F)c3)c(=O)n(CCC#N)c2n1 | 19.8
O=C(c1cnccn1)N1CCC2(CC1)CN(Cc1nccs1)C2 | > 20
COc1ncc2ncc(=O)n(C3CC3)c2n1 | > 20
CN(C)c1ncc2nc(CCc3ccccc3)c(=O)n(Cc3cccs3)c2n1 | > 20
COCCNc1nc(-c2ccc(C(=O)N(C)C)cc2)nc2ccccc12 | > 20
O=C(Nc1ccccc1)N1CCCC2(CCN(C(=O)c3cccc(F)c3)CC2)C1 | > 20
